ADAM17 inh = inhibits human ADAM17; inhibition, % at 6.95 µM; 370,000 tested, 0.83% active; recombinant ADAM17, EDANS/DABCYL FRET peptide cleavage; P78536;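 active means inhibition above the mean of compounds lying between control limits plus 3 SD, set per campaign, cut at about 8.5% in these data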
proKLK7 act = activates the human kallikrein-7 zymogen. P49862. purified proKLK7, EDANS-DABCYL substrate fluorescence; 100% is mature enzyme control, 0% vehicle. activation, % at 7 µM. 370,000 tested, 0.9% active;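 active means activation above the mean of all tested compounds plus 3 SD, computed per campaign excluding outliers beyond control limits, cut at about 13% in these data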
NR3A LBD binder = NR3A (human) ligand-binding domain modulation; AID 1259313; 340,000 tested, 2.5% active; NR3A LBD differential scanning fluorimetry, Tm shift; 0% = protein alone, 100% = glycine-bound protein; Tm shift relative to glycine control, % at 25 µM;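 active means melting temperature shift of at least 10% of the positive control shift, at one fixed dose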
AHR act = activators of human aryl hydrocarbon receptor; P35869; AHR-responsive luciferase reporter cells, luminescence; activation, % at 5 µM; 320,000 tested, 2.5% active; in the data active means activation above about 47%
ADAM10 inh = inhibitors of human ADAM10 | O14672 | recombinant ADAM10, EDANS/DABCYL FRET peptide cleavage, 3 h | inhibition, % at 7 µM | 370,000 tested, 0.62% active | AID 720582;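 active means inhibition above a per-campaign cutoff equal to the mean of compounds falling between control-based bounds plus 3 SD, cut at about 20% in these data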
Target sequence (O14672 214-748 limits assumed): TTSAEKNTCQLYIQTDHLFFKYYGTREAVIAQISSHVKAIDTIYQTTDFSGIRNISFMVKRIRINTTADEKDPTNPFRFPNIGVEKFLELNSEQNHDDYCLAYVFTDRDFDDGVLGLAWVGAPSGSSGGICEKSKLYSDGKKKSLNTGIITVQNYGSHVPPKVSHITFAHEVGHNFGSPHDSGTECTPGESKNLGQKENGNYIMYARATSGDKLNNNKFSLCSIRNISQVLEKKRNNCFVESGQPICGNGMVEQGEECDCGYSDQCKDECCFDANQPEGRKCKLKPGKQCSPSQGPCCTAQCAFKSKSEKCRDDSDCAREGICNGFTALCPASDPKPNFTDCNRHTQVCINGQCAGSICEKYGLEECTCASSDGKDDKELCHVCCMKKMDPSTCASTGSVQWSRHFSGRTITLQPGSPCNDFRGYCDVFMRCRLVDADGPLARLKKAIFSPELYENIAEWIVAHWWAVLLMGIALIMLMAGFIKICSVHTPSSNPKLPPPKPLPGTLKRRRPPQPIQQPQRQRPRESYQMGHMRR
rCAG RNA binder = molecules binding r(CAG) RNA repeats | inhibition, % at 3 µM | 370,000 tested, 1.3% active | r(CAG) RNA repeat, TO-PRO-1 dye displacement fluorescence;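 active means inhibition above the plate cutoff, the mean of all test compounds on that plate plus 3 SD, cut at about 35% in these data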;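 further: higher means more dye released from RNA so lower well fluorescence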
ADAM10 counter = counter-screen for ADAM17 exosite inhibitors: inhibitors of human ADAM10 | 2,900 tested, 47% active | inhibition, % at 6.95 µM | shares compounds with ADAM17 inh | recombinant ADAM10, EDANS/DABCYL FRET peptide cleavage, 3 h;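 active means mean inhibition over the triplicate runs exceeds the activity threshold set in the earlier primary screen, cut at about 20% in these data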
ADAM17 confirm = confirmation of inhibitors of human ADAM17 | 2,900 tested, 65% active | inhibition, % at 6.95 µM | recombinant ADAM17, EDANS/DABCYL QFRET peptide cleavage | AID 743257 | shares compounds with ADAM17 inh;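 active means mean inhibition across replicates above the hit cutoff set in the primary screen, cut at about 8.5% in these data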
Numbers stand for hits; – = inactive; · = no result shown. Compounds with a hit are over-represented: about 7% of the library has one in this group of screens.

SMILES	ADAM17 inh	proKLK7 act	NR3A LBD binder	AHR act	ADAM10 inh	rCAG RNA binder	ADAM10 counter	ADAM17 confirm
O=C(Cn1c(-c2cncs2)nc2ccccc21)N1CCOCC1	–	–	·	·	–	–	·	·
Cc1noc(C)c1S(=O)(=O)Nc1ccc(C(=O)N2CCC(C)CC2)cc1	·	·	·	–	·	·	·	·
CC[C@@]1(c2cccc(Cl)c2)C(=O)N(C(=O)OC(C)C)N1C(=O)OC(C)C	–	–	·	·	–	–	·	·
O=C(O)c1ccc(COc2ccccc2/C=C2/NC(=O)N(c3cccc(Cl)c3)C2=O)cc1	–	–	–	–	–	–	·	·
O=C(Nc1cccc(F)c1)Nc1ccc2c(c1)OCO2	10.1	–	36.6	·	–	–	–	–
CN(CCc1ccccc1)C(=O)c1ccc(NC(=O)Cc2ccc(NC(=O)C3CCN(C(=O)C4CCCC4)CC3)cc2)cc1	10.6	–	–	·	–	–	–	9.8
Cc1ccccc1COc1cccc(/C=N/NC(=O)c2nnn(-c3nonc3N)c2C)c1	–	–	–	–	–	–	·	·
COc1nc(OC)nc(N2CCC(C(=O)NCc3cccc(OC)c3OC)CC2)n1	–	–	·	·	–	–	·	·
CCc1ccc(NS(=O)(=O)c2ccc3[nH]cc(C(=O)N4CCc5ccccc54)c(=O)c3c2)cc1	10	–	12	–	–	–	–	11
Nc1nc(CSC(=S)N2CCN(c3ccccc3)CC2)nc(Nc2ccccc2)n1	9.2	–	–	–	–	–	24.4	15.6
C/C=C/c1ccccc1OCCCN1CCC(C(O)(c2ccccc2)c2ccccc2)CC1	12.5	–	·	·	–	–	–	9.2
CC(C)c1c(C(=O)N/N=C/c2ccc(C(F)(F)F)cc2)nnn1-c1nonc1N	9.8	–	27.6	–	–	–	22.4	13.8
O=C(O)c1cccc(NC(=S)NC(=O)c2ccc(-c3ccccc3)cc2)c1	–	–	–	–	–	–	·	·
O=C1c2ccccc2C(=O)N1CSc1nnc2c3ccccc3n(CCc3ccccc3)c2n1	·	·	–	–	·	·	·	·
COc1c(C(CC(C)C)OC(C)=O)ccc2c1C(=O)OCc1cc(C)cc(O)c1O2 (centres undefined)	11.8	–	–	–	–	–	26.8	15.8
CN(C)c1ccc(-c2csc(C(C)(O)c3ccc(F)c(F)c3)n2)cc1 (centres undefined)	13	–	·	·	–	–	–	–
O=C(/C=C/[C@H]1O[C@@H](n2cnc3c(NC(=O)c4ccccc4)ncnc32)[C@H](O)[C@@H]1O)N[C@@H](CO)Cc1c[nH]c2ccccc12	–	–	·	·	–	–	·	·
C=CCNC(=S)NNC(=O)c1cccc(Br)c1	–	–	–	–	–	–	·	·
COc1ccc(NC(=O)Nc2cc(F)ccc2C)cc1	–	–	–	–	–	–	·	·
Cc1ccc(NC(=O)COC(=O)Cc2c[nH]c3ccccc23)cc1C	14.0	–	–	–	–	–	–	–
Cc1cc(C)c2c(=O)[nH][nH]c2n1	12	–	–	·	–	–	–	–
Cc1ccc(/C=C2\SC(=S)N(c3cccnc3)C2=O)o1	–	–	–	–	–	–	·	·
COc1ccc(NC(=O)N(C)C[C@H]2Oc3c(NC(=O)c4nc5ccccc5s4)cccc3C(=O)N([C@@H](C)CO)C[C@H]2C)cc1	12	–	–	–	–	–	25	13
COc1ccc(S(=O)(=O)Nc2ccc3c(c2)C(=O)N([C@H](C)CO)C[C@H](C)[C@@H](CN(C)C(=O)Nc2ccc(C(F)(F)F)cc2)OCCCC[C@H](C)O3)cc1	10	–	·	·	–	–	39	21
O=C(COC(=O)c1ccccn1)Nc1ccc(S(=O)(=O)N2CCOCC2)cc1	–	–	–	–	–	–	·	·
SMILES	ADAM17 inh	proKLK7 act	NR3A LBD binder	AHR act	ADAM10 inh	rCAG RNA binder	ADAM10 counter	ADAM17 confirm
CCOC(=O)N1CCN(C(=O)C[C@H]2C[C@@]3(C(=O)OC)C(=C[C@H](C(C)C)O[C@@H]3C3CC3)N(Cc3ccc(Cl)cc3Cl)C2=O)CC1	9.2	–	·	·	–	–	–	12
O=C(NCCCN1CCCC1=O)c1cccc(NS(=O)(=O)c2ccc(Br)cc2)c1	–	–	–	–	–	–	·	·
CC1(C(=O)Nc2ccc3c(c2)OCCO3)CN(S(C)(=O)=O)CC(=O)N1CCc1ccccc1F (centres undefined)	–	–	·	·	–	–	·	·
OC(c1ccccc1)(c1ccccc1)C1CCN(CCCOc2cccc(C(F)(F)F)c2)CC1	9.9	–	·	·	–	–	26.6	19.1
Cc1c(C(=O)O)cnc2cc(-c3ccc(Cl)cc3)nn12	–	–	–	–	–	–	·	·
CC1(C(=O)NCc2ccccc2)CCC(=O)N1CCCn1ccnc1 (centres undefined)	–	–	·	·	–	–	·	·
COc1ccc(-n2c(COc3ccccc3)nnc2SCC(=O)Nc2ccc(OCc3ccccc3)cc2)cc1	–	–	·	·	–	–	·	·
O=C(c1ccco1)N1CCN(c2nc(C3CC3)nc3c2nnn3Cc2ccccc2Cl)CC1	10.7	–	–	–	–	–	–	–
O=C(NCCCn1ccnc1)c1ccncc1	–	–	–	–	–	–	·	·
COC(=O)[C@H](CC(C)C)N1Cc2nnn(Cc3ccc(C)cc3)c2-c2cc(F)ccc2S1(=O)=O	10	–	·	·	–	–	–	14
CCCCOc1cc(C)nc(NCc2ccccc2)n1	11	–	–	–	–	–	–	–
CC(C)COc1cccc(C(=O)Nc2cc(S(=O)(=O)N3CCOCC3)ccc2N2CCCC2)c1	11	–	–	·	–	–	21	11
CC(C)(C)NC(=O)NC(=O)COC(=O)CCCc1c[nH]c2ccccc12	11.5	–	–	–	–	–	–	–
CCC(C(=O)O)N1C(=O)/C(=C/c2cccn2C)SC1=S (centres undefined)	8.8	–	–	–	–	–	–	12
O=C1CCC/C=C/C[C@H](CC(=O)N(CCO)Cc2ccccc2)C(=O)N[C@@H](Cc2ccccc2)CO1	–	–	–	–	–	–	·	·
Cc1ccc(NC(=O)OCCCN2C(=O)CCC23CCC(C)CC3)cc1C (centres undefined)	–	–	·	·	–	–	·	·
O=C(Nc1ccc(F)cc1F)c1cc(-c2ccc(Cl)cc2)nc2ccccc12	–	–	·	·	–	–	·	·

Screens as filed in PubChem.
